Experimental data published in PubChem BioAssay AID488969 (Vanderbilt High Throughput Screening Facility, 2010).
In all, about 110,000 compounds were measured (“z-score”: median about -0.1, highest 2% from about 2 on). The sample as a whole holds a higher share of the highest values than the screen did. Activity calls are given as the source filed them.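 Rule for the calls: active = z-score in the third read window above 3 or below -3; inactive = the rest.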

target: Metabotropic glutamate receptor 8 (Rattus norvegicus) (UniProt P70579); experiment: rat mGluR8 modulators via GIRK flux, primary screen, cell-based, thallium flux, HTS (AID 488969); conditions: HEK293 rat mGluR8, GIRK (G protein-gated inwardly rectifying potassium channel) thallium flux, FluoZin2; at 10 µM; stronger effect = higher value; submaximal glutamate (EC20) added with thallium
Sequence (P70579 whole entry, looked up): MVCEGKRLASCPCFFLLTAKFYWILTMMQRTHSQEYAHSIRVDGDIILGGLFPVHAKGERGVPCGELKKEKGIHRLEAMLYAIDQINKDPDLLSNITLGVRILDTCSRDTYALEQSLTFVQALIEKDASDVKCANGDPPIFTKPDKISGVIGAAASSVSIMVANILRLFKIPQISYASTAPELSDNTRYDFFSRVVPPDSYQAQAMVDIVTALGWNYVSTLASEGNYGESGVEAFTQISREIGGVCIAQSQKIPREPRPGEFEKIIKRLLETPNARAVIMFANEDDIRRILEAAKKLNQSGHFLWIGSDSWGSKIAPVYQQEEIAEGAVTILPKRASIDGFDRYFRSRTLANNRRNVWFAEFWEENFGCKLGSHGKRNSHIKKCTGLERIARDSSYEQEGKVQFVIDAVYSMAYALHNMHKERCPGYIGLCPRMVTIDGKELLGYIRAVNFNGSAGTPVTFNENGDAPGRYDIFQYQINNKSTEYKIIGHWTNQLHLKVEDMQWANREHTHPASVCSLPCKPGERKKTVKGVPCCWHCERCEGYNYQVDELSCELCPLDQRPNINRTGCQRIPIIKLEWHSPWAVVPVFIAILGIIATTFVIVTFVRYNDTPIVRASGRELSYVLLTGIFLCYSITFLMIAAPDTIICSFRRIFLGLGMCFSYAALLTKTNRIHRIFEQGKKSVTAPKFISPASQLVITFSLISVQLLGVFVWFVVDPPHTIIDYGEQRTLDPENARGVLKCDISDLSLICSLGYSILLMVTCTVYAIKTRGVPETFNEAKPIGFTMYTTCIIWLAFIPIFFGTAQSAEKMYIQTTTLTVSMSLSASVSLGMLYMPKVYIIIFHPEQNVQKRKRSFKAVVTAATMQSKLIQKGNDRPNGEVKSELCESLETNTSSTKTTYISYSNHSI

Row | Structure (SMILES) | z-score
1 | Nc1c(C(=O)N2CCCCC2)sc(=S)n1-c1ccccc1 | -0.163
2 | CCOC(=O)/C(=N\Nc1ccc(OC)cc1)c1csc(Nc2ccccc2)n1 | 0.551
3 | CCCc1cc(=O)[nH]c(SCCOC(=O)c2ccccc2)n1 | -0.349
4 | O=C(Cn1ccc2ccccc2c1=O)N1CCN(Cc2ccc3c(c2)OCO3)CC1 | 0.477
5 | CN1CCN(C(=S)Nc2cccc(C(F)(F)F)c2)CC1 | -0.213
6 | CC(C)CC(=O)Nc1cccc2c1C(=O)N(c1ccccc1)C2=O | -3.2 (active)
7 | CCc1ccc2[nH]c(=O)c(C(c3nnnn3Cc3ccco3)N3CCC(C)CC3)cc2c1 (stereo not given) | -0.27
8 | COc1ccc(NC(=S)SC)cc1OC | 3.35 (active)
9 | COC(=O)C1=C(C)NC(=O)NC1c1ccccc1 (stereo not given) | -0.341
10 | Cc1cccc(CSCCNC(=O)Nc2ccccc2)c1 | -0.872
11 | Cc1cc(/C=c2/sc3nc4ccccc4n3c2=O)c(C)n1-c1ccccn1 | 6.08 (active)
12 | COc1ccc(NC(=O)Nc2nnc(-c3ccccc3SCc3ccccc3)s2)cc1 | -0.158
13 | C=CCOc1cccc(/C=N/NC(=O)CN(c2cc(Cl)ccc2OC)S(=O)(=O)c2ccc(C)c([N+](=O)[O-])c2)c1 | -0.0532
14 | CC1=C/C(=N\NC(=O)c2ccccc2)CC1 | -0.0871
15 | COc1ccc(C(C(=O)NC(C)(C)C)N(C(=O)CNC(=O)c2cccs2)c2ccc(C(C)C)cc2)cc1OC (stereo not given) | -0.16
16 | COc1ccc(-n2cc(-c3ccccc3)[nH]c2=S)cc1 | 11.4 (active)
17 | Fc1ccc(NC(=S)NCCc2ccccc2)c(F)c1F | 2.71
18 | O=C(c1ccc(-n2cnnn2)cc1)N1CCCCC1 | 0.294
19 | O=[N+]([O-])c1ccc(/C=N/NC(=S)Nc2ccccc2C(F)(F)F)o1 | 1.06
20 | COc1ccc(S(=O)(=O)CCC(=O)NCCc2cccc(C)c2)cc1 | 0.00176
21 | O=C(Nc1nnc(-c2cccs2)o1)c1cccc(C(F)(F)F)c1 | 14.1 (active)
22 | O=C1CC(c2ccc(S(=O)(=O)Nc3cc(C(F)(F)F)cc(C(F)(F)F)c3)cc2)CN1 (stereo not given) | 0.112
23 | COc1ccc(-n2c(C)nc3cc(C(=O)NCc4ccco4)ccc32)cc1 | 2.54

Row | Structure (SMILES) | z-score
24 | COc1ccc(S(=O)(=O)N2CCCCC2)cc1NC(=O)c1ccc2ccccc2n1 | -0.376
25 | S=c1[nH]nc(-c2ccc3ccccc3n2)n1-c1ccc(Cl)cc1 | 0.934
26 | O=C(NCCc1ccccc1)c1cccnc1 | -0.0437
27 | CCC(=O)Nc1nc2ccccc2n1CCN(CC)CC | -0.0953
28 | CCCS(=O)(=O)N1CCC(C(=O)N2CCCC2)CC1 | -1.16
29 | CCCN1CCN(C(=O)c2cn(CC(C)C)c(=O)c3cc(OC)c(OC)cc23)CC1 | -0.37
30 | CCC(C)[C@H](NC(=O)Nc1ccc2c(c1)OCCO2)C(=O)O (stereo not given in full) | -0.196
31 | Cc1ccc(-n2[nH]c(C)c(C=Nc3ccc(S(=O)(=O)Nc4nc(C)cc(C)n4)cc3)c2=O)c(C)c1 | -0.0925
32 | CC(/C=N/n1c(-c2ccc(Cl)cc2)n[nH]c1=S)=C\c1ccco1 | 6.09 (active)
33 | COc1ccc(C(=O)c2ccc(CC#N)s2)cc1 | -0.0619
34 | O=C1OCCC1Sc1nnc(-c2ccccc2)o1 (stereo not given) | -0.134
35 | COc1ccc(/C=C/C(=O)Nc2nc(N)n(-c3ccccc3)n2)cc1 | -0.0927
36 | COc1ccc(C(=O)N2N=C(c3cccc(OC)c3)CC2(O)C(F)(F)F)cc1 (stereo not given) | 0.326
37 | COc1ccc(S(=O)(=O)CCc2nnc(NC(=O)c3cccs3)s2)cc1 | -0.075
38 | COc1ccc(NC(=O)CSc2nc3ccccc3c(=O)n2CCCN2CCCCC2)c(OC)c1 | 3.69 (active)
39 | O=C(CS(=O)(=O)Cc1ccccc1)Nc1ccc(S(=O)(=O)N2CCOCC2)cc1 | -0.109
40 | O=C(NC(=S)N1CCN(c2c(Cl)cccc2[N+](=O)[O-])CC1)c1cccs1 | -4.63 (active)
41 | O=C(CN1CCN(c2ccccc2)CC1)Nc1cccc(C(F)(F)F)c1 | 0.756
42 | CCCC(=O)Nc1ccc(Cl)c(NC(=O)C(C)(C)C)c1 | -0.219
43 | COC(=O)c1cc2oc(C)cc2n1CC(=O)Nc1cc(C)cc(C)c1 | -0.162
44 | O=C(NC(=S)Nc1ccc(N2CCOCC2)cc1)c1ccc2c(c1)OCCO2 | 0.0862
45 | COc1cc(OC)cc(C(=O)NNC(=O)NC2CCCCC2)c1 | -0.0486
46 | Cc1ccc(NC(=O)N2CCC(C(=O)NCc3ccccc3)CC2)cc1 | -0.545

Row | Structure (SMILES) | z-score
47 | CCN1CCN(C(=O)Nc2cccc3ccccc23)CC1 | -0.222
48 | Cn1c(=O)oc2cc(S(=O)(=O)NC3CCN(Cc4ccccc4)CC3)ccc21 | -0.316
49 | O=C(CCC(=O)Nc1ccccc1)NNC(=O)COc1ccccc1 | -0.00186
50 | CC(CN1CCN(C)CC1)OC(=O)c1ccc(Cl)cc1 (stereo not given) | 1.05
51 | CCOC(=O)c1cc2c(nc1N)CC(C)(C)OC2 | -0.353
52 | CCCNC(=S)Nc1ccc(Cl)cc1C | -0.142
53 | CCOc1ccc(/C=C2/C(=O)N(c3ccc(OC)cc3)C(=S)N2CC(=O)OC)cc1OCC | 0.273
54 | Cc1noc(C(=O)NCc2ccccc2)c1Cl | -0.324
55 | O=C(OCc1ccc([N+](=O)[O-])cc1)c1ccc(N2CCCC2)c([N+](=O)[O-])c1 | 0.344
56 | O=C(c1ccccc1)N1CCCC(c2nc3c(nnn3Cc3ccccc3)c(=O)[nH]2)C1 (stereo not given) | -0.398
57 | CCc1ccccc1NC(=O)CSc1nc2c(c(-c3ccco3)c1C#N)CCCC2 | 0.16
58 | CCOC(=O)c1[nH]c(C)c(C(=O)NC2CCCCCC2)c1C | 0.781
59 | CCOC(=O)c1cnc(SCC(=O)Nc2cc(OC)cc(OC)c2)nc1N | 0.341
60 | COc1ccc2nc(N3C(=O)CC(C(C)c4ccccc4)C3=O)sc2c1 (stereo not given) | -0.143
61 | O=c1[nH]c(/C(Cl)=C/c2cccc(C(F)(F)F)c2)nc2cc(Cl)ccc12 | -0.0389
62 | O=C(NNc1ccccc1Br)C(=O)n1ccc2ccccc21 | 2.23
63 | N#Cc1cccc(NC(=O)c2ccccc2C(=O)O)c1 | -0.112
64 | O=S(=O)(Nc1ccc2nc(-c3ccc(Br)o3)[nH]c2c1)c1ccccc1 | -0.849
65 | Cc1cc(C)cc(NS(=O)(=O)c2ccc3[nH]c(=O)[nH]c3c2)c1 | 0.711
66 | Cc1cccc2cc(C(c3nnnn3C(C)(C)C)N3CCN(C(=O)c4ccco4)CC3)c(=O)[nH]c12 (stereo not given) | 0.516
67 | Cc1cc(C)c(-n2c(C)cc(/C=C3/NC(=O)NC3=O)c2C)c(C)c1 | 2.07
68 | CCOC(=O)C1=C(C)NC(C)=C(C(=O)OCC)C1c1ccc(O)cc1 | -0.238
69 | c1ccc(-c2ccccc2-c2nc(-c3ccncc3)no2)cc1 | -0.475

Row | Structure (SMILES) | z-score
70 | Cc1sc2nc(C3CC3)nc(SCC(=O)NCc3ccco3)c2c1C | 0.399
71 | COc1ccc(NC(=O)CSc2nc(N)c3cc4c(nc3n2)CCCC4)cc1 | -0.916
72 | C/C(=N\NC(=O)c1ccc(Cl)c(Cl)c1)c1ccc(Br)s1 | 1.19
73 | CCOC(=O)C(Cc1ccccc1)NC(C)=O (stereo not given) | -0.16
74 | COc1ccc(NC(=O)C(=O)NNC(=O)c2cccs2)cc1 | 7.11 (active)
75 | COc1ccc(-c2nnc(NC(=O)C(C)C)o2)cc1 | 2.14
76 | CCN(c1ccccc1)S(=O)(=O)c1cc(C(=O)Nc2ccccc2Cl)ccc1F | 2.19
77 | S=C(NCc1ccc(Cl)cc1Cl)Nc1ccccc1 | 3.34 (active)
78 | O=S1(=O)C=C(SCc2ccccc2)Nc2ccccc21 | -0.11
79 | C=CCn1c(SCC(=O)c2ccc(Cl)s2)nc2ccccc2c1=O | -0.205
80 | COc1ccc(CCNC(=O)c2sc3ccccc3c2Cl)cc1OC | -0.565
81 | Cc1cc(/C=C(/C#N)c2nc3ccccc3[nH]2)c(C)n1-c1cccc([N+](=O)[O-])c1 | -0.533
82 | CC1=C(C(N)=O)C(c2cccs2)n2nc(-c3cccc(Cl)c3)nc2N1 (stereo not given) | 2.14
83 | COc1ccccc1C(=O)NNC(=O)c1cccc(F)c1 | -0.0578
84 | O=C(NNC(=S)Nc1ccccc1)C1CC1 | -0.336
85 | CCOC(=O)C1=C(NC(=S)NC(=O)c2ccccc2)c2ccccc2CC1(C)C | 5.58 (active)
86 | C/C(=N\NC(=S)NC(C)C)c1ccc(-n2ccnc2)cc1 | -0.306
87 | CC(=O)Nc1ccc(SCC(=O)Nc2ccccc2-c2ccccc2)cc1 | -0.153
88 | Cc1nnc(NC(=O)c2cccc(S(=O)(=O)N3CCc4ccccc43)c2)s1 | 0.437
89 | O=C(CSc1nc2ccccc2n1CC(=O)N1CCOCC1)N1CCCC1 | 0.588
90 | CCN(CC)c1nc2nonc2nc1N(CC)CC | 2.53
91 | CCN(CC)c1ccc(NC(=O)c2nc3nc(C)cc(C(F)F)n3n2)cc1 | 3.02 (active)
92 | Cc1ccccc1CSc1nnc(NC(=O)C2COc3ccccc3O2)s1 (stereo not given) | 0.0129

Row | Structure (SMILES) | z-score
93 | O=C(c1ccco1)N1CCCC(c2ccccc2)C1 (stereo not given) | -0.388
94 | CCC(=O)N1CCc2cc(S(=O)(=O)CCC(=O)NCCc3ccccc3)ccc21 | -0.24
95 | CCOC(=O)N1CCC(N2C(=O)c3ccccc3C2Nc2ccccc2C)CC1 (stereo not given) | 2.74
96 | O=c1cc(-c2ccccc2)[nH][nH]1 | 0.252
97 | COc1ccc(/C=C/C(=O)NC(=S)Nc2cc3oc4ccccc4c3cc2OC)cc1 | 0.0202
98 | CC(=O)c1ccc(OC(=O)C2CC(=O)N(c3cccc(C)c3)C2)cc1 (stereo not given) | -1.58
99 | CCC(=O)Nc1nc2ccc(S(C)(=O)=O)cc2s1 | 0.244
100 | CC(C)=CC[N+]1(C)CCCCC1 | 1.14
101 | C=CC(=O)Nc1ccc(Br)cc1 | 0.0392
102 | Cc1cccc(N(C)C(=O)c2coc(=O)c3ccccc23)c1 | -0.042
103 | Cn1c(-c2ccccc2)cccc1=O | 0.333
104 | COc1cccc(NC(=S)N/N=C2\CC(C)(C)Oc3ccc(O)cc32)c1 | -0.0142
105 | Cc1ccc2c(CC(=O)NC3CCCc4ccccc43)coc2c1 (stereo not given) | 4.11 (active)
106 | CCN(CC)c1nc2ccccc2c(N)c1-c1ccccc1 | 0.0637
107 | COc1cc(CNC2CCCCCC2)cc(OC)c1O | 0.176
108 | COc1ccc(C2C(C(N)=O)=C(C)Nc3nc(-c4cccc(Cl)c4)nn32)cc1OC (stereo not given) | 4.01 (active)
109 | O=C(CSc1ccc(-c2ccco2)nn1)c1ccc(F)cc1 | -0.0218
110 | S=C(NCCN1CCOCC1)Nc1ccc(Cl)cc1 | -0.102
111 | CCC(=O)Nc1ccc(Cl)c(NC(=O)C(C)C)c1 | 0.418
112 | Oc1cccc(NC(=S)Nc2cccnc2)c1 | -0.756
113 | CCOC(=O)c1ccc(NC(=S)N2CCSC2c2ccc(Br)cc2)cc1 (stereo not given) | 0.308
114 | N=c1n(CCO)c2ccccc2n1CCOc1ccccc1 | -0.208
115 | CCOc1ccc(-c2nc(-c3ccncc3)no2)cc1OCC | 2.12
